Several values for one entry are separate records, joined by “and”; a condition that tells them apart may be missing. Equal values may be shown once. The campaign covered roughly 360,000 compounds. About 17,000 (4.7%) were called active. Inconclusive results (about 5%) are left out. What follows is part of a selection rich in actives, with near analogues and random picks from the rest. Unmarked numbers belong to inactive results. Cut-off read from the data, not from the text of the source: active = activity change below about -50%; inconclusive = mostly about -30% to -49%; inactive = weaker than that.
% is set by controls: 0 for no effect and ±100 for the full control effect.

The nature of the test: qHTS for Inhibitors of Inflammasome Signaling: IL-1-beta AlphaLISA Primary Screen. The note with it: THP-1 LPS/ATP IL-1B secretion, 16 h; at 57.5 µM, hits give low values. The gist of the method: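 THP-1 cells pretreated 1 hr with compounds (up to 57.5 uM final), then stimulated with LPS (250 ng/mL final) plus ATP (1.25 mM final); secreted IL-1B measured by AlphaLISA after 16 hr, decreased signal indicating inhibition.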
In the case of `Nc1[nH]c(C(=O)c2ccccc2)c(-c2ccc(Br)cc2)c1C(=O)NC1CC1`, the activity change is 12%. As for `CCOc1ccc(S(=O)(=O)NCCC(=O)NCC2CCCO2)cc1` (centres undefined), the activity change is 32.7%. Turning to `Cc1cc(=O)c2ccc(NC(=O)c3ccccc3)cc2[nH]1`, the activity change was -15.4%. On to `Cc1cccc(NC(=S)Nc2ccc(Cl)c(Cl)c2)c1`, for which the activity change is -89.5% (active). With `O=[N+]([O-])c1ccc(C=NN=Cc2ccc([N+](=O)[O-])cc2)cc1` the figure was -8.06%. With `COc1ccc(-c2nc3cnccn3c2NC2CCCCC2)cc1-c1cccc(Cl)c1`, the activity change is -76.6% (active) and -52.7% (active). As to `O=C(Nc1ccc(OC(F)(F)F)cc1)c1ccc2c(c1)no[n+]2[O-]`, the activity change was -96.1% (active). In the case of `Cc1c(NC(=O)Nc2ccccc2Cl)sc(=S)n1C`, the activity change is -4.03%. The same measure for `Cc1cc(C)n2nc(SCC(=O)NC(=O)NCc3ccco3)nc2n1`: 34.3%. `Cc1onc(-c2c(F)cccc2Cl)c1C(=O)Nc1cccc(S(=O)(=O)N2CCCCC2)c1`: the activity change is -19.9%.

Take `CCOC(=O)c1ccc(NC(=O)c2nc[nH]c2C(=O)N[C@@H](CCCCNC(=O)OC(C)(C)C)C(=O)OC(C)(C)C)cc1`: the activity change is -62.8% (active).

For the compound `CCN(CC)S(=O)(=O)c1ccc(N2CCCC2)c(NC(=O)c2ccc([N+](=O)[O-])o2)c1`, the activity change is -86.5% (active). Turning to `COC(=O)c1ccc(COC(=O)c2cnc(Cl)c(Cl)c2)cc1`, the activity change was -13.4%. For the compound `Cc1ccc(OCC(=O)Nc2ccc(NC(=O)c3cccs3)cc2)c(C)c1`, the activity change is -1.3%. The same measure for `O=C(NCc1ccc(F)cc1)c1cc(C2CCCCN2C(=O)c2ccccn2)on1` (centres undefined): 42.4%; for `O=C(COC(=O)Cc1ccc(Cl)cc1Cl)NCc1ccco1`: 0.688%.

Regarding `Cc1nnc(NC(=O)Nc2ccc(Cl)c(Cl)c2)s1`, the activity change is -94% (active).

In the case of `CCOC(=O)C1=CCC2C(=O)N(Cc3ccccc3)C(=O)C12` (centres undefined), the activity change was 3.12%. The same measure for `O=C(Nc1ccc(N2CCN(C(=O)c3ccccc3)CC2)c(Cl)c1)c1cccnc1`: -81.2% (active); for `COc1ccc(N=C2C=CC(=O)O2)cc1`: 4.16%; for `Cc1ccc(CN(C)C[C@@H]2OCc3cnnn3CCCC(=O)N([C@@H](C)CO)C[C@H]2C)cc1`: 13.2%. With `CCCCCOc1ccc(/C=C/C(=O)NCCc2nc3ccccc3[nH]2)cc1OC` the figure was -2.9%; with `O=[N+]([O-])c1ccc2c(c1)C(N1CCOCC1)/C(=C/C1(O)CCCCC1)O2` (centres undefined), 4.33%. With `CC1(C)OC(=O)C2=C(CC(c3ccccc3)OC2CCc2ccccc2)O1` (centres undefined) the figure was -7.82%; with `CN1C(c2ccc(F)cc2)=CS/C1=C(/C#N)c1nnc2n1-c1ccccc1SC2`, -68.6% (active). For `COC(=O)CN1C(C)=Nc2ccc(Br)cc2C1c1ccccc1` (centres undefined), the activity change is -27.1%. With `CC(NCc1nc2ccccc2n1C)C12CC3CC(CC(C3)C1)C2` (centres undefined) the figure was -94.3% (active); with `CNS(=O)(=O)c1ccc2c(c1)[nH]c(=S)n2C`, -25%.

With `CC1(Oc2ccccc2-c2ccno2)CCN(Cc2ccc(-c3ccccc3)o2)C1` (centres undefined), the activity change was 5.25%. The same measure for `CSc1cccc(NC(=S)N(Cc2ccccc2)Cc2ccccn2)c1`: -6.44%; for `CCOC(=O)c1cccc(NC(=O)CCn2nnc3ccccc32)c1`: -9.21%. With `COc1ccccc1C(=O)c1ccccc1C(=O)c1ccccc1` the figure was -7.51%. Consider `CCOCCC(=O)Nc1ccc2c(c1)c(=O)n(C)n2-c1ccc2ccccc2c1`, for which the activity change was 87.4%. With `CC(C)c1cc(Cn2c3ccccc3c(=O)n2C(C)Cn2cc(C3CC3)nn2)on1` (centres undefined) the figure was -6.05%; with `COc1cccc(-c2noc(C3CCCN(C(=O)c4ccc(F)cc4)C3)n2)c1` (centres undefined), -17.2%. The same measure for `Fc1ccc(-c2ccc(-c3nn4c(-c5ccco5)nnc4s3)o2)cc1`: -8.52%; for `CC(=O)N1CCN(CC(=O)Nc2ccc(SC(F)F)cc2)CC1`: 8.74%; for `COc1ccc(S(=O)(=O)N(C)CC(=O)NCCCN2CCOCC2)cc1Cl`: 25.8%. For `O=S1(=O)CC(N2CCC(Cc3ccccc3)CC2)CN1Cc1ccccc1` (centres undefined), the activity change is 21.9%. The same measure for `COc1ccc(C=C2CCC3C(CCCC34OCCO4)C2=O)cc1` (centres undefined): -24.6%; for `CCOC(=O)c1nnn(-c2nc(OC)nc(N(C)C)n2)c1-c1ccccc1`: 44.9%; for `CCC1CCCCN1C(=O)CSc1nc2c(c(=O)n(C)c(=O)n2C)n1C` (centres undefined): 2.3%. With `CN(CC(=O)Nc1cccc(F)c1)C(=O)C1=COCCO1` the figure was 2.81%; with `Cc1ccc(S(=O)(=O)N2CCN(C(=O)CSc3cc(C)ccc3C)CC2)c(C)c1`, -51.4% (active); with `CC(C)(C)c1ccc(Cn2nnc3c(=O)[nH]c(C4CCCN(C(=O)c5ccco5)C4)nc32)cc1` (centres undefined), -12.5%. On to `Cc1ccc(N(C(=O)Cc2cccs2)C(C(=O)NCC2CCCO2)c2ccncc2)cc1` (centres undefined), for which the activity change was -6.16%. The same measure for `CCc1noc(C)c1C(=O)NNC(=O)c1ccc(F)cc1`: 10.8%; for `CC1C(=O)N(Cc2cn(CC3CCCCC3)nn2)CCS(=O)(=O)N1Cc1ccc(-c2cccc(N(C)C)c2)cc1` (centres undefined): 0%. With `Cc1cc(=O)oc2c3c(cc(OCC(=O)NCCC(=O)N[C@@H](C)C(=O)O)c12)OC(C)(C)CC3`, the activity change was -0.546%. With `O=C(Cc1ccc(Br)cc1)N1CCN(c2ccccn2)CC1` the figure was 8.64%; with `CN1OC[C@@H]2CN(S(=O)(=O)c3cccc4ccccc34)[C@H](c3ccc(N4CCCCC4)cc3)C[C@@H]21`, -6.93%.

For the compound `Cc1ccc2nc(SCc3nnc(-c4ccccc4[N+](=O)[O-])o3)c(C#N)cc2c1`, the activity change was 24.6%. The same measure for `CNS(=O)(=O)c1cccc(C(=O)OCC(=O)N2c3ccccc3NC(=O)C2(C)C)c1`: 11.2%. Consider `CN(C)C(CNC(=O)c1cccc(S(=O)(=O)N2CCc3ccccc3C2)c1)c1ccccc1` (centres undefined), for which the activity change was -16.7%. On to `Cc1ccccc1NC(=O)Cn1cc(C(=O)C2CC2)c2ccccc21`, for which the activity change is 16.9%.

On to `COc1ccc(S(=O)(=O)N2CCN(CC(=O)N3CCNC3=O)CC2)cc1OC`, for which the activity change was -22%. With `CCc1cc2c(N3CCN(c4nnc(CC)s4)CC3)ncnc2s1` the figure was -71.6% (active); with `COC(=O)c1ccccc1NC(=O)Cc1ccccc1OC`, 7.67%. Consider `C[C@@H]1Cn2cnc(C(=O)Nc3ccc(CNC(=O)OC(C)(C)C)cc3)c2C(=O)N1`, for which the activity change is -13.5%. With `CCOc1ccc(N(CC(=O)NCC2CCCO2)S(=O)(=O)c2ccc(C)cc2)cc1` (centres undefined), the activity change was 7.07%. `O=C(NC1CC1)C(Cc1ccccc1)NS(=O)(=O)c1ccccc1F` (centres undefined): the activity change is 20.4%.

In the case of `Cc1cccc(C(=O)NC(=S)N(C)C2CCCCC2)c1`, the activity change was -1.28%. Turning to `CC(C)C[C@H](NC(=O)Nc1cccc(C(F)(F)F)c1)C(=O)O`, the activity change is 34.5%.

As for `COc1cccc(-c2cc3nc(NCCOc4ccccc4Cl)n(C)c(=O)c3s2)c1`, the activity change was 33.6%.

Consider `COc1cccc(C(NC(C)=O)c2nc(-c3ccccc3OC)cs2)c1` (centres undefined), for which the activity change is 9.34%. With `Cc1cccc(CN2CCN(C3CN(Cc4ccccc4)S(=O)(=O)C3)CC2)c1` (centres undefined) the figure was 5.62%; with `COc1ccc2nc(C)cc(Nc3cccc(C(=O)O)c3)c2c1`, 10.8%; with `CC(=O)C[C@@H]1OC[C@H](C)N1S(=O)(=O)c1ccc(C)cc1`, -13.9%.

For `COc1cccc(C(O)c2nc(-c3ccc(C)c(C)c3)cs2)c1` (centres undefined), the activity change is 27%. The same measure for `CC(=O)Nc1cc(-c2ccccc2F)cn2c(-c3cccc(C(F)(F)F)c3)cnc12`: -13.7%; for `O=C1C=C(NS(=O)(=O)c2ccccc2)C(=O)c2ccccc21`: -0.814%. The same measure for `CN(C)c1nnnn1-c1ccc(Cl)cc1`: 13.4%; for `CCCC(=O)n1nc(NCc2ccc(OC)cc2)nc1NCc1ccc(OC)cc1`: 15.3%. With `O=C(c1cc(Cl)cc(Cl)c1)N1CCC(=O)N(C(COCc2ccccc2)Cc2ccccc2)CC1` (centres undefined) the figure was -74.4% (active); with `Cc1cc(NC(=O)CCC(=O)N(c2ccccc2)C(C(=O)NC2CCCC2)c2ccncc2)no1` (centres undefined), -1.05%; with `CCOC(=O)N1CCN(C(=O)c2ccc(CN(c3ccc(C)c(C)c3)S(C)(=O)=O)cc2)CC1`, 1.54%. On to `CCN1C(=O)CS/C1=N\c1nccs1`, for which the activity change is -5.9%. With `Cc1nnc(N/N=C/c2ccccn2)[nH]c1=O` the figure was 266%. The same measure for `Cc1ccc(CC(=O)Nc2ccc(OC(F)F)c(Cl)c2)cc1C`: 2.16%. The same measure for `COc1cccc(CN(C)CC(=O)Nc2ccccc2C(=O)Nc2ccccc2)c1`: 58.1%; for `CCc1c(C)sc(NC(=O)c2cccs2)c1C(N)=O`: -92.1% (active).

As for `CC(C)(C)CC(=O)Nc1nnc(SCC(=O)NCc2cccs2)s1`, the activity change was -5.2%. The same measure for `O=C(CCN1CCc2ccccc2C(O)(c2ccccc2)C1)c1ccc2c(c1)OCCO2` (centres undefined): -101% (active). Consider `CCn1cc(C(=O)NCCCN2CCCCCC2)c(=O)c2cc(S(=O)(=O)N3CCc4ccccc4C3)ccc21`, for which the activity change is -60.8% (active). The same measure for `COc1ncnc2c1ncn2CCCNCCN1CCOCC1`: 44.5%; for `Cc1ccc(-c2ccc(CN3C(C(C)C)C(=O)N(Cc4cn(CCC5OCCO5)nn4)CCS3(=O)=O)cc2)cc1` (centres undefined): 14.8%; for `OC[C@@H]1CN(Cc2cccs2)C[C@H](n2cnc3c(Nc4ccccc4)ncnc32)O1`: 8.21%.

Consider `COc1ccc(-n2cnnc2SCC(=O)Nc2cccc(S(N)(=O)=O)c2)cc1`, for which the activity change is 23.2%.

`C#CCOCCOCCOCCNc1nc(N2CCN(C(=O)CCCCCCCCCCNC(=O)Cn3cc(CCCCCN)nn3)CC2)nc(N2CCN(C(=O)CCCCCCCCCCNC(=O)[C@H](CO)n3cc(CCCSC)nn3)CC2)n1`: the activity change is -72.1% (active).

In the case of `C#CCOCCOCCOCCNc1nc(N2CCN(C(=O)Cn3cc(CCO)nn3)CC2)nc(N2CCN(C(=O)[C@H](CCCCN)n3cc(CCCC)nn3)CC2)n1`, the activity change was 2.45%.

For `C[C@H](CO)N1C[C@H](C)[C@@H](CN(C)S(=O)(=O)c2ccc(F)cc2)OCc2cnnn2CCCC1=O`, the activity change is -17.7%.

Turning to `Cc1cc(C(=O)OCC(=O)N2c3ccccc3NC(=O)C2(C)C)c(C)n1-c1ccccc1`, the activity change is -78.6% (active). The same measure for `Cn1nc(-c2ccccc2)c2cc([N+](=O)[O-])ccc21`: -13.7%; for `O=C(CCN1CCCCC1)N=Nc1c(O)[nH]c2ccccc12`: -74.6% (active).
